According to the supplement of paper PMC8975748:
Structures can show the parent of a compound that is named as a salt. ± gives the standard deviation of the averaged measurements.

Tests used:
[1] = system: Saccharomyces cerevisiae BY4741 SeMeCo community; assay: z-score of prototroph abundance vs DMSO median; higher = larger share of this subpopulation than in DMSO controls; conditions: 10 µM; 24 h; SM minimal medium; subpopulation (auxotrophy): Prototroph
In short: (§1)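 Subpopulation abundance was reported as a z-score against the median of vehicle wells. The Saccharomyces cerevisiae BY4741 community, carrying four plasmids that each restored one auxotrophy and encoded a distinct fluorescent protein, was grown 24 h in minimal SM medium in 384-well plates holding library drugs at 10 µM final. Cells were paraformaldehyde-fixed and imaged by automated confocal microscopy, with single-auxotroph fluorescent strains used for thresholds and autofluorescence correction.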

[2] = system: Saccharomyces cerevisiae BY4741 SeMeCo community; assay: z-score of subpopulation abundance vs DMSO median, subpopulation auxotrophic for L; higher = larger share of this subpopulation than in DMSO controls; conditions: 10 µM; 24 h; SM minimal medium; subpopulation (auxotrophy): L
In short: as §1

[3] = system: Saccharomyces cerevisiae BY4741 SeMeCo community; assay: z-score of subpopulation abundance vs DMSO median, subpopulation auxotrophic for U; higher = larger share of this subpopulation than in DMSO controls; conditions: 10 µM; 24 h; SM minimal medium; subpopulation (auxotrophy): U
In short: as §1

[4] = system: Saccharomyces cerevisiae BY4741 SeMeCo community; assay: z-score of subpopulation abundance vs DMSO median, subpopulation auxotrophic for H; higher = larger share of this subpopulation than in DMSO controls; conditions: 10 µM; 24 h; SM minimal medium; subpopulation (auxotrophy): H
In short: as §1

[5] = system: Saccharomyces cerevisiae BY4741 SeMeCo community; assay: z-score of subpopulation abundance vs DMSO median, subpopulation auxotrophic for LM; higher = larger share of this subpopulation than in DMSO controls; conditions: 10 µM; 24 h; SM minimal medium; subpopulation (auxotrophy): LM
In short: as §1

[6] = system: Saccharomyces cerevisiae BY4741 SeMeCo community; assay: z-score of subpopulation abundance vs DMSO median, subpopulation auxotrophic for HM; higher = larger share of this subpopulation than in DMSO controls; conditions: 10 µM; 24 h; SM minimal medium; subpopulation (auxotrophy): HM
In short: as §1

[7] = system: Saccharomyces cerevisiae BY4741 SeMeCo community; assay: z-score of subpopulation abundance vs DMSO median, subpopulation auxotrophic for HU; higher = larger share of this subpopulation than in DMSO controls; conditions: 10 µM; 24 h; SM minimal medium; subpopulation (auxotrophy): HU
In short: as §1

[8] = system: Saccharomyces cerevisiae BY4741 SeMeCo community; assay: z-score of subpopulation abundance vs DMSO median, subpopulation auxotrophic for UM; higher = larger share of this subpopulation than in DMSO controls; conditions: 10 µM; 24 h; SM minimal medium; subpopulation (auxotrophy): UM
In short: as §1

[9] = system: Saccharomyces cerevisiae BY4741 SeMeCo community; assay: z-score of subpopulation abundance vs DMSO median, subpopulation auxotrophic for HL; higher = larger share of this subpopulation than in DMSO controls; conditions: 10 µM; 24 h; SM minimal medium; subpopulation (auxotrophy): HL
In short: as §1

[10] = system: Saccharomyces cerevisiae BY4741 SeMeCo community; assay: z-score of subpopulation abundance vs DMSO median, subpopulation auxotrophic for HLU; higher = larger share of this subpopulation than in DMSO controls; conditions: 10 µM; 24 h; SM minimal medium; subpopulation (auxotrophy): HLU
In short: as §1

[11] = system: Saccharomyces cerevisiae BY4741 SeMeCo community; assay: z-score of subpopulation abundance vs DMSO median, subpopulation auxotrophic for HLM; higher = larger share of this subpopulation than in DMSO controls; conditions: 10 µM; 24 h; SM minimal medium; subpopulation (auxotrophy): HLM
In short: as §1

[12] = system: Saccharomyces cerevisiae BY4741 SeMeCo community; assay: z-score of subpopulation abundance vs DMSO median, subpopulation auxotrophic for HUM; higher = larger share of this subpopulation than in DMSO controls; conditions: 10 µM; 24 h; SM minimal medium; subpopulation (auxotrophy): HUM
In short: as §1

[13] = system: Saccharomyces cerevisiae BY4741 SeMeCo community; assay: z-score of subpopulation abundance vs DMSO median, subpopulation auxotrophic for LUM; higher = larger share of this subpopulation than in DMSO controls; conditions: 10 µM; 24 h; SM minimal medium; subpopulation (auxotrophy): LUM
In short: as §1

[14] = system: Saccharomyces cerevisiae BY4741 SeMeCo community; assay: z-score of subpopulation abundance vs DMSO median, subpopulation auxotrophic for HLUM; higher = larger share of this subpopulation than in DMSO controls; conditions: 10 µM; 24 h; SM minimal medium; subpopulation (auxotrophy): HLUM
In short: as §1

[15] = system: Saccharomyces cerevisiae BY4741 SeMeCo community; assay: mean cell size (pixel area) (pixels); higher = larger cells; conditions: 10 µM; 24 h; SM minimal medium
In short: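 Mean cell pixel area per well was determined by automated confocal microscopy with Harmony analysis of paraformaldehyde-fixed cells. The cells, a Saccharomyces cerevisiae BY4741 community of four plasmids that each complement one auxotrophy and carry a fluorescent marker, were incubated for 24 h with drug at a final 10 µM in SM medium in 384-well plates. Numbers are averaged over 3 replicates. Same SeMeCo high-content imaging drug screen: Selleck FDA-approved drugs at 10 µM, 24 h in SM medium, 384-well plates, 3 replicates.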

[16] = system: Saccharomyces cerevisiae BY4741 SeMeCo community; assay: z-score of subpopulation abundance vs DMSO median, subpopulation auxotrophic for M; higher = larger share of this subpopulation than in DMSO controls; conditions: 10 µM; 24 h; SM minimal medium; subpopulation (auxotrophy): M
In short: as §1

[17] = system: Saccharomyces cerevisiae BY4741 SeMeCo community; assay: z-score of subpopulation abundance vs DMSO median, subpopulation auxotrophic for LU; higher = larger share of this subpopulation than in DMSO controls; conditions: 10 µM; 24 h; SM minimal medium; subpopulation (auxotrophy): LU
In short: as §1

Structure (SMILES) | z-score of prototroph abundance [1] | z-score of subpopulation abundance [2] | z-score of subpopulation abundance [3] | z-score of subpopulation abundance [4] | z-score of subpopulation abundance [5] | z-score of subpopulation abundance [6] | z-score of subpopulation abundance [7] | z-score of subpopulation abundance [8] | z-score of subpopulation abundance [9] | z-score of subpopulation abundance [10] | z-score of subpopulation abundance [11] | z-score of subpopulation abundance [12] | z-score of subpopulation abundance [13] | z-score of subpopulation abundance [14] | mean cell size [15] | z-score of subpopulation abundance [16] | z-score of subpopulation abundance [17]
CC1=C(C(=O)O)N2C(=O)[C@@H](NC(=O)[C@H](N)C3=CCC=CC3)[C@H]2SC1 [Cephradine monohydrate] | 0.03 | -0.33 | 1.31 | -0.1 | -0.77 | -0.39 | 0.11 | 0.58 | -0.62 | -0.12 | 0.11 | -0.61 | -0.79 | 0.01 |  |  | 
CC(C)C(=O)Oc1ccc(CO)cc1[C@H](CCN(C(C)C)C(C)C)c1ccccc1 [Fesoterodine Fumarate] | 0.94 | -0.39 | 0.1 | -1.08 |  | -0.41 |  | -0.82 | -0.27 | -0.16 |  | -0.72 | -0.22 | -1.13 | 12.3 ± 0.21 |  | 
CO[C@@]1(NC(=O)CSC[C@@H](N)C(=O)O)C(=O)N2C(C(=O)O)=C(CSc3nnnn3C)CS[C@@H]21 [Cefminox Sodium] | -0.58 | 1.5 | 0.77 | 1.45 | -0.15 | -0.24 | 0.16 | 0 | 1.62 |  | 3.56 | -0.35 | -0.31 | -0.45 | 12.6 ± 0.55 | -0.58 | 0.8
CCc1cccc2c3c([nH]c12)C(CC)(CC(=O)O)OCC3 (stereo not drawn) [Etodolac] |  | -0.55 |  | -0.66 | 0.26 | -0.61 | -0.8 | -0.43 | -0.44 |  | -0.82 | -0.52 | -0.9 | -0.89 | 12.5 ± 0.19 | -0.55 | 0.31
CC(=O)NS(=O)(=O)c1ccc(N)cc1 [Sulfacetamide Sodium] | -0.69 | -0.02 | 0.86 | 0.92 | -0.08 | 0.1 | -0.34 | 0.35 | 0.22 |  | -0.1 | 0.62 | 0.63 | 0.37 | 12.4 ± 0.26 | 0.42 | 0.61
N/C(=N\N=C\c1ccc(Cl)cc1)N/N=C/c1ccc(Cl)cc1 [Robenidine Hydrochoride] | -8.77 | -1.06 | -2.96 | 5.77 | 5.64 | 11.4 | -0.45 | 6.84 | 6.84 | 0.81 | 10.4 | 11.9 |  |  |  |  | 
CCN(CC)C(=O)N1CCN(C)CC1 [Diethylcarbamazine citrate] | 0.16 | -0.21 | 0.67 | -0.57 | -0.13 | -0.19 | -0.43 | 0.18 | -1.04 |  | 0.15 | 0.13 | -0.5 | -0.66 | 12.6 ± 0.14 | -0.11 | 0.3
CN1CCN(c2c(F)cc3c(=O)c(C(=O)O)cn4c3c2OCN4C)CC1 [Marbofloxacin] | 0.49 | -1.17 | 0.59 | -1.41 | -0.36 | -0.43 | -0.06 | -0.02 | -0.85 |  | -0.54 | 0.33 |  | -0.72 | 12.1 ± 0.38 | 0.52 | 0.12
CCCOc1ccc(C(=O)OCCN(CC)CC)cc1N [Proparacaine HCl] | 0.46 | 0.26 | 0.18 | -0.4 | -0.38 | -0.65 | -0.31 | -0.06 |  |  | -0.35 | -0.66 | -0.49 | -0.51 | 12.56 ± 0.068 | -0.55 | 0.25
COc1c(N2C[C@@H]3CCCN[C@@H]3C2)c(F)cc2c(=O)c(C(=O)O)cn(C3CC3)c12 [Moxifloxacin HCl] | -0.74 | 2.07 | -0.98 |  | 2.74 | 0.67 | -0.55 |  | 1.26 |  | 0.72 | 0.22 |  | 1.08 | 12.3 ± 0.15 | 0.89 | -0.22
Cc1nccn1CC1CCc2c(c3ccccc3n2C)C1=O (stereo not drawn) [Ondansetron HCl] | 0.89 | -0.44 | 0.47 | -0.7 | -0.49 | -0.93 | -0.51 | 0.08 | -0.77 |  | -0.71 | -0.03 | -0.9 | -0.89 | 12.4 ± 0.2 | -1.05 | -0.06
Cc1c[nH]c(=O)[nH]c1=O [Thymine] | -0.52 | 0.24 | 0.76 | -0.36 | -0.22 | 0.33 | 0.14 | 0.58 | -0.04 |  | 0.64 | 0.09 | 0.24 | 0.51 | 12.4 ± 0.22 | 0.85 | 0.49
CCCSc1ccc2[nH]c(NC(=O)OC)nc2c1 [Albendazole] | -0.36 | -0.04 | 0.62 | -0.51 |  | 0.37 | -0.61 |  | -0.39 | 0.38 | 0.74 | -0.14 | -0.08 | 0.29 | 12.59 ± 0.075 |  | 
CC[N+](CC)(CC)CC [Tetraethylammonium bromide] | -0.64 | -0.06 | 1.19 |  | 0.41 | 0.22 | -0.09 | 0.12 | -0.73 |  | -0.06 | -0.37 | 0.28 | 1.04 | 12.27 ± 0.094 | 0.89 | 1.18
O=C(O)C1=C(CSc2nnnn2CS(=O)(=O)O)CS[C@@H]2[C@H](NC(=O)[C@H](O)c3ccccc3)C(=O)N12 [Cefonicid sodium] | 0.12 | -0.08 | 0.61 | 0.28 | -0.87 | -0.77 | 0.75 | 0.3 |  |  | 0.46 | -0.26 | -0.25 | 0.08 | 12.47 ± 0.07 | -0.38 | 0.98
